Screening data deposited in PubChem BioAssay by National Center for Advancing Translational Sciences (NCATS).
FLuc modulator = counter-screen for miR-21 project: firefly luciferase inhibitors or activators. actives 6.9% (n = 360,000). P08659. purified FLuc, Km substrates, luminescence inhibition. Potency, µM (top dose mostly 57.5 µM), for inactives: at the highest dose activity change, negative = inhibition, most hits filed as inhibitors. AID 588342;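 further: plate controls were vehicle for no effect and reference inhibitor for full effect; nearly all actives have a fitted effect of over 55% in size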
Target sequence (P08659 whole entry, looked up): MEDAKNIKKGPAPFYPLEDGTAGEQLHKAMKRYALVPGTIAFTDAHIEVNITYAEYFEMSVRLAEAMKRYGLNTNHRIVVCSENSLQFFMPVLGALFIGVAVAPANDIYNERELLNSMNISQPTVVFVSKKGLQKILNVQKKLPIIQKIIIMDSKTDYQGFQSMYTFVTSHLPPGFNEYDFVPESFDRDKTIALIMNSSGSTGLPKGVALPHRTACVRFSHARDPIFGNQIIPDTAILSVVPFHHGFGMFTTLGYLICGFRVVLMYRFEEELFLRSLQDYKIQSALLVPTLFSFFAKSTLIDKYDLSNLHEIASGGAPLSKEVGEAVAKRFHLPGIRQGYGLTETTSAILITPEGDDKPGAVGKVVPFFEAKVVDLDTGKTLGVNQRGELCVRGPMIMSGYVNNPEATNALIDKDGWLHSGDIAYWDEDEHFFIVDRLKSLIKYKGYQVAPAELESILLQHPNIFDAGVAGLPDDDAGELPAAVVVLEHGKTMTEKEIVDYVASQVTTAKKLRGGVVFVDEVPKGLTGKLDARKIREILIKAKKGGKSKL
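Purified P. pyralis luciferase (10nM final) with 10uM D-luciferin and 10uM ATP (Km levels) in 50mM Tris acetate pH 7.5, 10mM Mg acetate, 0.01% Tween-20, 0.05% BSA; qHTS 6-point titration, ~60 µM downward; luminescence read.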
Rab9 promoter act = Rab9 promoter activation | Potency, µM (top dose mostly 9.22 µM), for the others: at the top dose activation, negative = inhibition, usual class: activators | AID 485297 | actives 2.8% (n = 320,000) | Huh7 Rab9 promoter-luciferase reporter, luminescence, 24 h; further: % of control where 0% means no effect; nearly all actives have a fitted effect of over 60% in size
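Quantitative HTS format; Huh7 Rab9-luciferase reporter cells (1500/well) receive compound 2 h post-plating, incubate 24 h at 37 °C, then get luciferase reagent for 10 min before luminescence reading.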
NPC1 prom act = activates the NPC1 promoter | Huh7 NPC1 promoter luciferase reporter, 24 h | Potency, µM (series often up to 9.22 µM), without a hit: top-dose activation, usual class: activators | actives 2.4% (n = 320,000) | AID 485313; further: % of control where 0% means no effect; nearly all actives have a fitted effect of over 60% in size
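Luciferase expression driven by the NPC1 promoter was measured in stably transfected Huh7 cells after a 24 h compound incubation, using a luciferase reagent and a luminescence read.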
ELG1 genotox = inducers of genotoxicity in HEK293T ELG1-luciferase cells; actives 1.3% (n = 330,000); HEK293T ELG1-luciferase reporter, luminescence, 16 h; Potency, µM (titrated, usually from 46 µM), inactives show at the top dose activity change, positive = activation, hits mostly activators; AID 504466; further: % of control where 0% means no effect; nearly all actives have a fitted effect of over 60% in size
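HEK293T cells expressing luciferase-tagged ELG1 were exposed to compound or DMSO vehicle for 16 hr at 37 °C and 5% CO2. Luciferase activity was then measured with ONE-Glo after 30 min at room temperature.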
SMN2 splice up = increases expression of the SMN2 splice variant; HEK293 SMN2-luciferase splicing reporter, luminescence, 30-36 h; Potency, µM (top dose mostly 46.1 µM), inactives show top-dose activity change, positive = activation, hits mostly activators; actives 2.8% (n = 210,000); further: % of control where 0% means no effect; nearly all actives have a fitted effect of over 55% in size
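HEK293 cells carry an SMN2 minigene-luciferase reporter in which exon 7 inclusion puts luciferase in frame. Cells were seeded at 2000 cells/well, attached for 10-12 hours, then exposed to compounds for 30-36 hours at 37C before ONE-Glo luminescence.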
Active calls of the source: *; ? = inconclusive; . = not tested or not shown; [ ] = another dose, or the depositor's remark. This is a sample that favours compounds with a hit; in the whole collection about 7.5% have one here. The call rests on the fitted dose curve; in most records, active means well fitted curve in the direction sought with a large enough effect; inconclusive means small, poorly fitted or top-dose-only effect, or another doubt; inactive means no such curve, though single readings can be large; an effect the other way counts as inactive or inconclusive. Potency means the concentration at half of the fitted maximal effect.

SMILES | FLuc modulator | Rab9 promoter act | NPC1 prom act | ELG1 genotox | SMN2 splice up
COc1ccc(C(C)=O)cc1CC(C(=O)c1ccc(Br)cc1)N(C)C (stereo not given) | 3% | 2% | -3% | -3% | -6%
COc1ccc(C)cc1NC(=O)CN1CCN(CC(=O)Nc2ccccc2F)CC1 | 2% | -10% | -3% | ? | -54%
CN1C(=O)/C(=C/c2ccc(N3CCCCCC3)o2)C(=O)NC1=S | 4.8µM* | 1.4µM* | 2.2µM* | 21µM* | 11µM*
COc1ccc(OC)c(N2C(=O)/C(=C/c3ccco3)C(=O)NC2=S)c1 | ? | 21% | -4% | -5% | .
O=C1NC(=O)C(=Cc2ccc(-c3ccc(S(=O)(=O)N4CCOCC4)cc3)o2)C(=O)N1 | ? | 2% | -1% | 11% | .
COc1ccc(OC)c(N2C(=O)NC(=O)/C(=C/c3ccc([N+](=O)[O-])s3)C2=O)c1 | 17µM* | -9% | -4% | -9% | ?
CN1C(=O)/C(=C\c2ccc(N3CCCCC3)o2)C(=O)NC1=S | 8.5µM* | 1.6µM* | 2.5µM* | 5.8µM* | 7.1µM*
O=C(Nc1ccccc1)c1cccn(Cc2ccccc2)c1=O | 24µM* | 4µM* | 16% | ? | -46%
O=C(c1ccco1)c1cn(Cc2ccc(Cl)cc2)c2ccccc12 | ? | -1% | 2% | 5% | 4%
CCC(C)/C=C(C)/C=C/C1=CC2=C(Cl)C(=O)C(C)(OC(C)=O)C(=O)C2=CO1 (stereo not given) | 21µM* | 15% | -1% | 3% | .
COc1cc(C(C)=O)ccc1OCc1cc(C(=O)N(C)CCC2CCCCO2)no1 (stereo not given) | 6.7µM* | 1.6µM* | 2.2µM* | ? | .
COc1cc(/C=C2\C(=O)NC(=O)N(c3ccccc3)C2=O)cc(OC)c1O | 21µM* | 1% | -3% | 3% | 30%
CN(C)C(=O)Oc1ccc(OC(=O)c2ccccc2)cc1 | 6.7µM* | -2% | -4% | ? | 5%
CC1=Nc2ccccc2/C1=C/c1c(O)[nH]c(=O)[nH]c1=O | -2% | 4% | 2% | -1% | .
CCCCn1c(O)c(/C=C/C=Nc2ccccc2)c(=O)[nH]c1=O | 0% | 2% | -1% | 5% | 1%
COc1ccc(N2C(=O)/C(=C/c3cc(C)n(-c4ccc(C)cn4)c3C)C(=O)NC2=S)c(OC)c1 | 27µM* | -14% | -1% | 13% | 8%
O=C1NC(=O)N(c2ccccc2)C(=O)/C1=C/c1ccc2c(c1)Cc1ccccc1-2 | 21µM* | 1% | -5% | 8% | 11%
CN(C)C(=O)Oc1ccc(Cl)c2ccccc12 | 8%[2.3 µM] | ? | 4.5µM* | 2% | 9%
CN1C(=O)CN=C(c2ccccc2)c2cc([N+](=O)[O-])ccc21 | -2% | 0% | -1% | . | .
NC(=O)c1ccc(N=Nc2c(O)[nH]c(=O)[nH]c2=O)cc1 | -1% | 0% | -6% | 4% | 11%
CCN1C[C@]2(COC)[C@H](O)C[C@H](OC)[C@]34C1C([C@H](OC)[C@H]23)[C@]1(OC(C)=O)C2[C@@H](OC(=O)c3ccccc3)C(O)(C[C@H]24)[C@@H](OC)[C@@H]1O | . | . | . | . | 1%
CC(=NCCCO)c1c(O)n(Cc2ccccc2)c(=O)[nH]c1=O | 7% | -8% | 1% | 1% | -8%
COc1ccc(C(=O)OCC(=O)Nc2ccc([N+](=O)[O-])cc2OC)c(O)c1 | 0% | -8% | -6% | ? | -18%
CCOc1ccc(C2CC(c3c(O)n(C)c(=O)n(C)c3=O)=NN2)cc1 (stereo not given) | 0.95µM* | ? | ? | 3% | .
O=[N+]([O-])c1ccc(N2CCOCC2)c2ccncc12 | 4% | -2% | 0% | -8% | 9%
SMILES | FLuc modulator | Rab9 promoter act | NPC1 prom act | ELG1 genotox | SMN2 splice up
Cc1cc(/C=C2\C(=O)NC(=O)N(Cc3ccco3)C2=O)c(C)n1-c1ccc(O)cc1 | 15µM* | -10% | 5% | 11% | .
CCOc1ccc(NCc2cccn2-c2nnc(N3CCC(C(=O)NCC(C)c4ccccc4)CC3)s2)cc1 (stereo not given) | 0% | . | . | . | -63%
Cc1ccc(C(=O)Nc2c(C(=O)Nc3ccc(C)c(C)c3)sc3nc(C)cc(C)c23)cc1 | 11µM* | . | . | . | 13µM*
C[n+]1c2ccccc2nc2ccc(NCCO)cc21 | 19µM* | -5%[1.84 µM] | 2% | -18% | .
O=C(N/N=C/c1c(O)n(-c2ccccc2)c(=S)[nH]c1=O)c1ccccc1 | ? | 2% | 0% | 6% | .
COc1ccc(C(=O)Nc2cccc(S(=O)(=O)NCc3ccco3)c2)cc1 | . | . | . | -3% | .
COc1ccc2o/c(=N\O)c(C(=O)Nc3ccc(C)cc3)cc2c1 | ? | 0% | -1% | ? | .
CCCOC(=O)c1ccc(OC(=O)c2ccco2)cc1 | ? | -1% | 0% | 2% | 4%
Cc1ccc(OC(=O)c2ccc(Br)o2)cc1 | 4.8µM* | -1% | -6% | 0% | -11%
C=C(c1ccccc1)P(=O)(O)O | -1% | -10% | -2% | 1% | -22%
Cc1cc(/C=C2\C(=O)NC(=O)N(c3cccc(F)c3)C2=O)c(C)n1-c1ccc(C(=O)O)c(Cl)c1 | -18% | 0% | -1% | -2% | .
Cc1ccc(Cn2cccc(C(=O)Nc3ccc4c(c3)OCO4)c2=O)cc1 | -17% | . | . | . | .
NS(=O)(=O)C[C-]1C=C[CH]([Sb-]([Cl])([Cl])([Cl])([Cl])[Cl])C=C1.c1ccncc1 (stereo not given) | . | . | . | . | 3%[9.22 µM]
O=C1NC(=S)N(c2ccc(F)cc2)C(=O)/C1=C\c1ccoc1 | 24µM* | -6% | -1% | 0% | .
COCCO[C@H]1CC[C@@]2(C)C(=CCC3C2CC[C@@]2(C)C3CC[C@]2(C)O)C1 (stereo not given in full) | . | . | . | -5% | .
FC(F)(F)c1ccccc1N1CC1c1ccncc1 (stereo not given) | -1% | -2% | -12% | -1% | .
CC[C@H](CO)Nc1nc(NCc2ccccc2)c2ncn(C(C)C)c2n1 | . | . | . | . | 18µM*
CNC(=O)COC(=O)c1ccc(-c2nc3ccccc3s2)s1 | 1.1µM* | 20% | ? | 3.7µM* | 16µM*
C[C@]12CCC3[C@@H](CCC4=CC(=O)CC[C@@]43C=O)C1CCC2=O (stereo not given in full) | 3% | -1% | 6% | 0% | .
O=C(c1ccc2c(c1)ncn2C1CCCCC1)N1CCC2(CC1)OCCO2 | -1% | -9% | -26% | 3% | 2%
O=C(CSCc1ccccc1)Nc1ccc2c(c1)OCO2 | 15µM* | 3.2µM* | ? | ? | 11%
COc1ccc(NC(=O)CCCn2c(=O)oc3ccccc32)cc1Cl | 12µM* | ? | ? | ? | ?
Nc1ccc(Cl)cc1N | . | . | . | . | 7.1µM*
CCOc1ccccc1CN(CCc1ccc2c(c1)OCO2)Cc1ccc(CC)cc1 | 0% | . | . | . | -23%
Cn1c(O)c(C2=NNC(c3ccc(Cl)cc3)C2)c(=O)n(C)c1=O (stereo not given) | 9.5µM* | 2% | 1% | -1% | .
CN1CC(C(=O)c2ccc([N+](=O)[O-])cc2)C(c2ccc(Cl)cc2)C1 (stereo not given) | -14% | -1%[1.84 µM] | -3% | -3% | .
FC(F)(F)c1ccc(NC2=NCCCS2)cc1 | ? | 18% | 12% | 3% | .
